We go through 97 molecules from PubChem BioAssay AID1851 (National Center for Advancing Translational Sciences (NCATS), 2009).

Values joined by “and” are separate entries in the source; they are usually repeats but may differ in a detail not shown here. Equal entries are not always repeated. The campaign covered roughly 16,000 compounds. About 5,800 (36%) were called active. About 23% were inconclusive and are not listed. The list shows a part of the results. Unmarked numbers belong to inactive results. The call rests on the fitted dose curve; in most records, active means well fitted curve in the direction sought with a large enough effect; inconclusive means small, poorly fitted or top-dose-only effect, or effect the other way; inactive means no such curve, though single readings can be large or run the other way.

Broadly, the AC50 is the concentration giving half of the maximal activity seen.
On the % scale 0 is the no-effect control and ±100 the full control effect.

The target of the test is Cytochrome P450 2C19 (Homo sapiens) (UniProt P33261). Nature of the test: Cytochrome panel assay with activity outcomes. The following applies: recombinant CYP, pro-luciferin dealkylation, luminescence, p450-cyp2c19; series mostly up to 57.1 µM.
Sequence of Cytochrome P450 2C19 (Homo sapiens) (P33261 whole entry, looked up): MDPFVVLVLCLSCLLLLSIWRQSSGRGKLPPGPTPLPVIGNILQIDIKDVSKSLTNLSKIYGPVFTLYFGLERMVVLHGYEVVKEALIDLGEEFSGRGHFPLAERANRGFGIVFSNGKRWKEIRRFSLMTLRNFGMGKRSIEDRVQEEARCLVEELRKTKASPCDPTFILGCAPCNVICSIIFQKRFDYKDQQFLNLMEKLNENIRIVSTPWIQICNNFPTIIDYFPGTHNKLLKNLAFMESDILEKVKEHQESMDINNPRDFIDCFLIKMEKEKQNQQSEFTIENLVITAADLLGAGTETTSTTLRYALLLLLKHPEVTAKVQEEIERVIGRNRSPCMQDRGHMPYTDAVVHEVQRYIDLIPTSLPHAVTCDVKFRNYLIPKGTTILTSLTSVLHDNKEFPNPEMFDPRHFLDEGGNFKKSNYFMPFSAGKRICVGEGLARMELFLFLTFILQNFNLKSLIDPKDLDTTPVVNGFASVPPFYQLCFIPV
For `COc1cccc(CN2C(=O)N(C(C)C)C(N(O)C(=O)NC(C)C)C2(C)C)c1OC` (configuration not stated), the half-maximal activity concentration (AC50) is 14.1 µM (active). As to `CCn1c(CSCc2ccc(C)cc2)nnc1SCC(=O)NCc1ccccc1`, the AC50 was 14.1 µM (active). `COc1ccc2c(c1)c(CC(=O)OCC(=O)O)c(C)n2C(=O)c1ccc(Cl)cc1`: the AC50 result was “inactive”.

For the molecule `CCn1c2ccccc2c2cc(NC(=O)C(C)Oc3ccc(OC)cc3)ccc21` (configuration not stated), the half-maximal activity concentration (AC50) was 0.398 µM (active). In the case of `COCC(=O)N/N=C/c1ccc(Sc2nc3ccccc3s2)o1`, the AC50 is 14.1 µM (active). Take `CNc1ncnc2c1ncn2[C@H]1C[C@H](OP(=O)(O)O)[C@H](COP(=O)(O)O)O1`: the AC50 is 1 µM (active). Consider `O=C(Nc1ccc(N2CCCCC2)cc1)c1cncc(Br)c1`, for which the AC50 was 17.8 µM (active).

As for `Cc1cnc(CNc2ncncc2-c2ccccc2CN(C)C)cn1`, the AC50 result was “inactive”. Regarding `CCCC[P+](CCCC)(CCCC)Cc1ccc(NC(=O)[C@@H](Cc2ccc3ccccc3c2)NC(=NC2CCCCC2)NC2CCCCC2)cc1`, the AC50 entry is “inactive”. In the case of `C=CCc1cc(C=O)cc(OC)c1OCc1ccc(Cl)cc1`, the concentration at half-maximal activity (AC50) is 0.794 µM (active). On the same count and under the same terms, in the case of `Cc1ccc(NC(=O)Cn2cnc3c(cnn3C(C)(C)C)c2=O)cc1` it was “inactive”. For the molecule `O=c1[nH]c2cc(Br)cnc2nc1/C=C(\O)c1ccc(F)cc1`, the AC50 result was “inactive”. For the molecule `C(=N/Nc1nnc2c(n1)[nH]c1ccccc12)/c1cccnc1`, the activity, negative = inhibition is -3.42% [at 11.4 µM].

`COc1ccc(Oc2ncc3nc(-c4cccs4)c(=O)n(C)c3n2)cc1`: the AC50 entry is “inactive”. On the same count and under the same terms, next, `FC(F)(F)c1ccc(N2CCN(c3cc(-c4ccccc4)nc4ncnn34)CC2)nc1`: 3.55 µM (active).

As for `Cc1ccc(/C=C2\OC(=O)c3ccccc32)cc1`, the concentration at half-maximal activity (AC50) is 8.91 µM (active). With `CCOc1nc(NCCN2CCOCC2)nc(Nc2ccc(C)cc2)n1`, the AC50 entry was “inactive”. In the case of `CCOC(=O)N/N=C1/C[C@@H](O)[C@@H](O)[C@@H]2[C@@H]3C(=O)N(c4cccc(Oc5ccccc5)c4)C(=O)[C@H]3CC[C@H]12`, the activity, negative = inhibition was 42.4% [at 11.4 µM]. `COc1ccc([C@@H](Nc2ccccn2)c2cc(C(C)(C)C)cc(C(C)(C)C)c2O)cc1`: the half-maximal activity concentration (AC50) is 2.51 µM (active).

Take `CCS(=O)(=O)N1CCCC(C(=O)NCCCOC(C)C)C1` (configuration not stated): the AC50 entry was “inactive”.

With `O=C(O)CSc1cc(C(F)(F)F)nc(-c2ccccn2)n1`, the AC50 result is “inactive”. Consider `COc1ccccc1-c1nc(NCCNC(C)=O)c2ccccc2n1`, for which the AC50 result is “inactive”.

Turning to `Cc1ccc(S(=O)(=O)N=Nc2c(O)[nH]c3cc(O)c(C(=O)O)cc23)cc1`, the activity, negative = inhibition is 38.4% [at 11.4 µM]. For `COc1cccc(CNC(=O)CCNC(=O)Cn2ccc3ccccc3c2=O)c1`, the AC50 entry is “inactive”. Regarding `CC(=O)[C@@H]1CC[C@@H]2[C@@H]3C[C@H](C)C4=CC(=O)CC[C@@]4(C)[C@H]3[C@H](O)C[C@]21C`, the activity, negative = inhibition was -13.1% [at 25.6 µM]. With `Cc1cc(=O)[nH]c(-n2[nH]c3c(c2=O)CCCC3)n1`, the AC50 result was “inactive”.

As for `CC(=O)Nc1ccc([N+](=O)[O-])cn1`, the AC50 entry is “inactive”.

With `COC(=O)[C@@]1(Cc2ccc(F)cc2)[C@H]2c3cc(C(=O)N(C)C)n(Cc4ccc(C)o4)c3C[C@H]2CN1C(=O)c1ccccc1`, the concentration at half-maximal activity (AC50) was 15.8 µM (active). Consider `COc1ccc(CNc2ccnc(-c3ccccc3C(F)(F)F)n2)c(OC)c1`, for which the half-maximal activity concentration (AC50) was 10 µM (active).

As for `CCCNC(=O)N1N=C(c2ccc(N)cc2)c2cc3c(cc2[C@H]1C)OCO3`, the AC50 result was “inactive”. Still for that read-out and setting: in the case of `O=c1c(-c2cccc(Cl)c2)nc2cncnc2n1Cc1ccccc1Cl` it was 5.01 µM (active); in that of `Cc1onc(-c2c(Cl)cccc2Cl)c1C(=O)Nc1ccc2c(c1)OCO2`, 1.12 µM (active); in that of `O=C(c1ccccc1)c1ccc(OCC(O)CN2CCN(Cc3ccccc3)CC2)cc1` (configuration not stated), 4.47 µM (active).

Take `O=C(COc1ccc(Cl)cc1)NCCC1=CCCCC1`: the concentration at half-maximal activity (AC50) is 3.98 µM (active). Turning to `COc1cc(/C=C\C(=O)N2CCC=CC2=O)cc(OC)c1OC`, the AC50 result was “inactive”. With `COc1cccc(Cn2c(=O)c(-c3ccc(Cl)cc3)nc3cnc(N4CCN(C)CC4)nc32)c1`, the AC50 result is “inactive”. On to `O=c1cnc2cnc(Nc3ccccc3)nc2n1CCc1ccccc1`, for which the AC50 is 2 µM (active). Still for that read-out and setting: next, `Cc1cc(NC(=O)COc2ccc(Cl)cc2Cl)n(-c2ccccc2)n1`: 1.12 µM (active). For the molecule `COc1ccc(-c2nc3cnc(OC)nc3n(-c3ccc(OC)cc3)c2=O)cc1`, the AC50 entry is “inactive”. On to `O=c1sc2ccccc2n1CCCOc1ccccc1`, for which the AC50 was 1.12 µM (active). The same measure, in the same setting: in the case of `CC1(C)CC(=O)c2cnc(N)nc2C1` it was “inactive”; in that of `C[N+]1(CCOc2ccc([N+](=O)[O-])cc2)CCOCC1`, “inactive”; in that of `CCOC(=O)C1=C(C)NC(=S)NC1c1cccc(O)c1` (configuration not stated), 25.1 µM (active). Same read-out and setting: next, `Cc1cnn(-c2cc(N/N=C/c3ccccc3F)ncn2)c1`: “inactive”; `O=C(c1ccncc1)N1CCC[C@@]2(CCN(c3ccccc3)C2)C1`: “inactive”; `O=C(Cn1c(-c2cscn2)nc2ccccc21)Nc1cc(F)ccc1F`: 3.16 µM (active). With `N#Cc1ccc(-c2ccc(F)cc2)nc1Oc1ccc(Cl)c(Cl)c1`, the AC50 is 3.55 µM (active). With `CCCCOC(=S)NC(=O)c1sc2ccccc2c1Cl`, the AC50 is 0.794 µM (active).

As for `COc1ccc(-c2nc3cnc(Nc4ccccc4)nc3n(CCC#N)c2=O)cc1`, the AC50 result was “inactive”. Turning to `O=C(Cn1cnc2ccccc2c1=O)NCCC(=O)Nc1ccc2c(c1)OCCO2`, the AC50 entry is “inactive”. As to `O=C(O)c1c(Cl)c(Cl)c(Cl)c(Cl)c1C(=O)Nc1ccc2cn[nH]c2c1`, the activity, negative = inhibition was -27.8% [at 11.4 µM]. `CCOc1ccc(-n2c(SCC(=O)Nc3ccc(OC)cc3OC)nc3c(c2=O)SCC3)cc1`: the concentration at half-maximal activity (AC50) was 5.01 µM (active). The same measure, in the same setting: in the case of `CC(C)NC(=O)c1ccccc1NC(=O)/C=C/c1ccc([N+](=O)[O-])cc1` it was “inactive”; in that of `Cc1nn(C(C)C(=O)Nc2ccc(Cl)cn2)c(C)c1[N+](=O)[O-]` (configuration not stated), 3.16 µM (active). Still for that read-out and setting: next, `Nc1nc(NCCc2ccc(O)cc2)nc2nc(-c3ccco3)nn12`: “inactive”. Take `Clc1ccccc1-c1nc(-c2ccncc2)no1`: the half-maximal activity concentration (AC50) was 0.0631 µM (active).

For the molecule `COc1ccc(S(=O)(=O)NC2(C(F)(F)F)N=C3SCCN3C2=O)cc1` (configuration not stated), the AC50 was 22.4 µM (active). In the case of `COc1cc2c(CCNC(C)=O)c[nH]c2cc1O`, the AC50 entry is “inactive”. On to `COc1ccc(C(=O)Nc2ccc(C(=O)OCC(=O)c3ccccc3)cc2)cc1`, for which the AC50 entry is “inactive”. Take `FC(F)(F)c1ccccc1-c1cc(NCCN2CCOCC2)ncn1`: the AC50 result was “inactive”. Regarding `CC(=O)c1c(C(C)=O)c(C)n(NC(=O)c2ccccc2Cl)c1C`, the AC50 entry was “inactive”. On to `Nc1ccc(C(=O)NCC(=O)O)cc1`, for which the activity, negative = inhibition was 5.57% [at 25.6 µM].

As for `CCCCC(=O)Nc1cc(OCC)c(NC(=O)c2ccccc2[N+](=O)[O-])cc1OCC`, the AC50 result was “inactive”. For `O=[N+]([O-])c1ccccc1N=Nc1c(O)[nH]c2ccc(S(=O)(=O)O)cc12`, the activity, negative = inhibition is -23.2% [at 11.4 µM]. For the molecule `O=[N+]([O-])c1ccc2nc(-c3ccccc3)n(OCc3ccc(Cl)cc3)c2c1`, the concentration at half-maximal activity (AC50) was 1.58 µM (active). Turning to `COc1ccc(NC(=O)N2CCCC3(CCN(S(C)(=O)=O)CC3)C2)cc1`, the AC50 result was “inactive”. With `COc1ccc(NC(=O)c2cccs2)c([N+](=O)[O-])c1`, the AC50 entry is “inactive”. As to `Fc1ccc(CSc2ncnc3sc4c(c23)CCCC4)cc1`, the AC50 was 0.891 µM (active). Take `COc1ccc(CNC(=O)Nc2cccs2)cc1OC`: the AC50 was 5.62 µM (active). Consider `O=C(c1csnn1)N1CCC2(CCN(Cc3nccs3)CC2)CC1`, for which the AC50 result is “inactive”. For `CC(C)CC(C(=O)NCC1CCCO1)N(C(=O)Cn1nnc(-c2ccc(F)cc2)n1)c1ccccc1F` (configuration not stated), the AC50 was 25.1 µM (active). Turning to `CCOc1cc(NC(=O)c2cccs2)c(OCC)cc1NC(=O)c1ccco1`, the AC50 result is “inactive”. In the case of `O=C(c1cc(C(F)(F)F)cc(C(F)(F)F)c1)N1CCC2(CC1)CN(c1ccccc1)C2`, the AC50 result is “inactive”. With `COc1ccc(C(=O)N2CCC[C@@]3(CCN(Cc4ccccc4)C3)C2)cc1`, the AC50 entry was “inactive”.

Take `COC(=O)Cc1c(C)nc2nc(NCc3ccccc3OC)[nH]n2c1=O`: the AC50 entry is “inactive”.

Take `CCN(CC)S(=O)(=O)c1ccc2c3c(cccc13)C(=O)S2`: the AC50 was 1 µM (active). The same measure, in the same setting: in the case of `COc1ccccc1-c1ccc2ncnc(NCCNC(C)=O)c2c1` it was “inactive”; in that of `Cc1ccccc1OCC(O)Cn1c(NCc2ccccc2)nc2c1c(=O)[nH]c(=O)n2C` (configuration not stated), “inactive”; in that of `O=C(CSc1nnc(CNc2ccccc2)o1)N1CCCc2ccccc21`, 4.47 µM (active).

For the molecule `N#Cc1ccc(CN2CCCC3(CCN(C(=O)c4cccc(F)c4)CC3)C2)cc1`, the AC50 entry was “inactive”. As for `Cc1cnc(CNc2cc(-c3ccccc3C)ncn2)cn1`, the AC50 result is “inactive”.

Regarding `O=C(Nc1ccccc1)N1CC[C@@]2(CCCN(C(=O)c3ccco3)C2)C1`, the AC50 entry was “inactive”. Same read-out and setting: in the case of `CCNc1ncc2nc(CCc3ccccc3)c(=O)n(C)c2n1` it was 2.51 µM (active). The same measure, in the same setting: next, `COc1c(F)c(F)c(C(=O)O)c(Nc2ccc(C)cc2)c1F`: “inactive”; `CCCn1c(=O)c2[nH]c(C3CCCC3)nc2n(CCC)c1=O`: “inactive”. The same measure, in the same setting: next, `O=Nc1c(O)n(Cc2ccc(Cl)c(Cl)c2)c2ccccc12`: 0.891 µM (active); `Cc1ccc(-n2c(=O)c3sccc3n(CC(=O)NCc3ccco3)c2=O)cc1F`: “inactive”. `N[C@@H](Cc1ccc(O)c(O)c1)C(=O)O`: the AC50 entry was “inactive”. With `COc1ccc(N2C(=O)c3ccccc3NC2c2ccc(OC)c(CSc3ccccn3)c2)cc1` (configuration not stated), the concentration at half-maximal activity (AC50) was 0.891 µM (active). As to `CCN1C(=O)[C@H]2[C@H]3[C@H](O)[C@H](O)C/C(=N/OC[C@@H](O)COCc4ccco4)[C@@H]3CC[C@@H]2C1=O`, the activity, negative = inhibition was 29.6% [at 11.4 µM] and 41.4% [at 11.4 µM]. `C=CCn1c(C)cc(C(=O)CN2C(=O)c3ccccc3C2=O)c1C`: the AC50 is 3.98 µM (active). Consider `CNC[C@H](O)[C@H](O)[C@H](O)[C@H](O)CO`, for which the AC50 entry is “inactive”.

Consider `CCCCCC1CCC(C(=O)NNC(=S)NCC)CC1` (configuration not stated), for which the half-maximal activity concentration (AC50) was 17.8 µM (active). On to `O=C(CN1CCN(Cc2ccccc2)CC1)N1CCCc2c1c(=O)oc1ccc(O)cc21`, for which the AC50 was 3.55 µM (active).

As to `FC(F)(F)c1cc(CN2CCCC3(CCNCC3)C2)cc(C(F)(F)F)c1`, the AC50 entry was “inactive”. As to `O=C(CCCN1CCC(O)(c2cccc(C(F)(F)F)c2)CC1)c1ccc(F)cc1`, the AC50 result was “inactive”. Turning to `CCOc1c2ccc(C(=O)NCc3ccc4c(c3)OCO4)cc2nn1CC`, the concentration at half-maximal activity (AC50) was 31.6 µM (active).
